Hits are enriched below; roughly 0.37% of the tested compounds scored in any of these assays.
Rab7 wt GTP bind: alters GTP binding to wildtype dog Rab7; AID 758; GTP binding activity (percent of control), % at 10 µM; 190,000 tested, 0.055% active; GST-Rab7 beads, fluorescent GTP binding, flow cytometry; actives lie on both sides; untreated = 100%, excess cold GTP = 0%;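 active = fluorescent GTP binding to Rab7 beads changed by at least 20 points from the 100% baseline, either direction, mostly lower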;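 also: median green fluorescence of bound Bodipy-FL-GTP per Rab7 bead population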
Cdc42 wt GTP: human Cdc42 wildtype GTP binding change, either direction; P60953; GST-Cdc42 beads, Bodipy-GTP binding, flow cytometry; actives lie on both sides; percent activity (GTP binding), % at 10 µM; 190,000 tested, 0.2% active; AID 761;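 active = percent activity GTP binding at least 20 points away from the 100% baseline, either down as inhibitor or up as activator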;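 also: median bead fluorescence of bound Bodipy-FL-GTP at 100 nM; 0% = excess unlabeled GTP control and 100% = no compound control; below 100% means less GTP binding so inhibitor and above means activator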
Target sequence (P60953 whole entry, looked up): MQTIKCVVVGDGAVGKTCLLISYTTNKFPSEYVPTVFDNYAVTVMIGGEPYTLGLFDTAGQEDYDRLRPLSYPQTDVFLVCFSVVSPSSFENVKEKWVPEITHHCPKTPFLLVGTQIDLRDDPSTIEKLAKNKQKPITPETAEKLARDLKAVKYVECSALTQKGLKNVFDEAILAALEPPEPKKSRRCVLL
Rab2 wt GTP: changes GTP binding to wildtype dog Rab2A, up or down; GST-Rab2 wt beads, Bodipy-GTP binding, flow cytometry; GTP binding activity, % at 10 µM; 190,000 tested, 0.19% active;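 active = GTP binding activity at least 20 points away from 100%, either lowered or raised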;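 also: 0% = beads with excess unlabeled GTP and 100% = no-compound control corrected for plate trend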
HRas wt GTP: changes GTP binding to wildtype human HRas | P01112 | GST-Ras wt beads, Bodipy-FL-GTP binding, flow cytometry; actives lie on both sides | GTP binding activity, % at 10 µM | 190,000 tested, 0.14% active;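 active = GTP binding activity at least 20% away from the 100% baseline, either lowered as inhibitor or raised as activator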;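 also: 0% = unlabeled GTP competition control and 100% = no-compound control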
Target sequence (P01112 whole entry, looked up): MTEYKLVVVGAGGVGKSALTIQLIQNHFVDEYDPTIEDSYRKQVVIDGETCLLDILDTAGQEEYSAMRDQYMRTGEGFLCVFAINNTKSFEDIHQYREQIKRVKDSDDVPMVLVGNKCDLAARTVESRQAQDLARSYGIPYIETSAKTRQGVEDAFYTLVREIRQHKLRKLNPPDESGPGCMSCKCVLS
Rac1 wt modul: modulators of human Rac1 wildtype GTP binding. P63000. GST-Rac1 beads, fluorescent GTP binding, flow cytometry; actives lie on both sides; 0 = cold GTP competed, 100 = untreated. GTP binding activity (% of control), % at 10 µM. 190,000 tested, 0.27% active. AID 757;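 active = GTP binding activity at least 20 points away from the 100% control level, either lower or higher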
Rac1 act GTP bind: human Rac1 activated mutant GTP binding change; GST-Rac1 activated beads, fluorescent GTP binding, flow cytometry; actives lie on both sides; 100% means binding = to untreated wells; percent activity (GTP binding), % at 10 µM; 190,000 tested, 0.11% active; AID 764;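 active = GTP binding at least 20 percentage points away from the 100% baseline, in either direction, so actives lie on both sides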
An asterisk follows results filed as active; [ ] = another dose, or the depositor's remark.

SMILES	Rab7 wt GTP bind	Cdc42 wt GTP	Rab2 wt GTP	HRas wt GTP	Rac1 wt modul	Rac1 act GTP bind
O=c1c2ccc([N+](=O)[O-])cc2ncn1CCOc1ccccc1	95.0	84.0	79.0*	81.0	76.0*	87.0
CCOc1ccc(NC(=O)CC2C(=O)N(c3ccc(OC)cc3)C(=S)N2Cc2ccccn2)cc1 (stereo unspecified)	100.0	96.0	97.0	96.0	96.0	94.0
COc1ccc(C(O)(c2ccccc2OC)C(CN2CCOCC2)c2ccccc2)cc1 (stereo unspecified)	106.0	94.0	100.0	100.0	98.0	95.0
O=C(NC1CCCC1)C1C2C=CC(C2)C1C(=O)N1CCOCC1 (stereo unspecified)	103.0	101.0	99.0	98.0	98.0	98.0
Cc1nc2ccccn2c1-c1csc(Nc2cccc(O)c2)n1	88.0	82.0	82.0	83.0	75.0*	87.0
Cc1cccc(CSc2ncccc2C(=O)O)c1	120.0*[activator]	149.0*[activator]	132.0*[activator]	129.0*[activator]	161.0*[activator]	134.0*[activator]
CCO[C@@H]1OC(C(=O)NCc2nc3ccccc3[nH]2)=C[C@H](c2ccc(C(F)(F)F)cc2)[C@H]1CCCO	103.0	97.0	98.0	97.0	97.0	96.0
CCOc1ccc(NCc2ccccc2OCc2cccc(F)c2)cc1	106.0	115.0	113.0	114.0	129.0*[activator]	115.0
c1ccc(CN(Cc2ccccc2)c2nn[nH]n2)cc1	103.0	91.0	92.0	93.0	94.0	89.0
COc1ccc(C2CC(c3ccccc3)=NN2c2ccc(S(N)(=O)=O)cc2)cc1 (stereo unspecified)	104.0	78.0*	97.0	99.0	98.0	94.0
CCOc1cc(/C=C2\SC(=O)N=C2N)ccc1O	90.0	87.0	80.0	86.0	77.0*	89.0
Cc1ccc(NC(=S)Nc2ccc3nc(-c4ccccn4)c(-c4ccccn4)nc3c2)cc1C	105.0	101.0	100.0	103.0	125.0*[activator]	104.0
Cc1nn(CC(=O)NCc2cc3ccccc3[nH]2)c(C)c1[N+](=O)[O-]	104.0	99.0	99.0	98.0	104.0	100.0
Cc1cc(/C=N/NC(=O)C(=O)NCc2ccccn2)c(C)n1-c1ccccc1	97.0	101.0	100.0	98.0	98.0	100.0
O=C(Nc1sc2c(c1C(=O)O)CCCCC2)c1ccccc1	89.0	78.0*	81.0	82.0	80.0	77.0*
CC1CCCCN1S(=O)(=O)c1ccc(C(=O)Nc2nnc(-c3ccccn3)o2)cc1 (stereo unspecified)	107.0	93.0	97.0	92.0	92.0	93.0
COc1ccc(NC(=O)c2sccc2C)cn1	98.0	98.0	95.0	97.0	103.0	95.0
COc1ccc(-c2nn3c(-c4ccco4)nnc3s2)cc1OC	88.0	68.0*	71.0*	68.0*	70.0*	82.0
N#CCc1c(C#N)c(N)nc(N2CCN(S(=O)(=O)c3ccccc3)CC2)c1C#N	97.0	95.0	94.0	93.0	95.0	94.0
COc1cccc2c(SCC(=O)N/N=C/c3ccc(O)c(O)c3)cc(C)nc12	89.0	71.0*	75.0*	79.0*	65.0*	84.0
Cc1ccc(-n2c(SCc3cc(=O)n4ccsc4n3)nnc2-c2cccnc2)c(C)c1	108.0	146.0*[activator]	118.0	109.0	163.0*[activator]	120.0*[activator]
CC1=Nn2c(nnc2-c2ccco2)SC1	96.0	99.0	99.0	99.0	100.0	99.0
CCOC(=O)Cn1c(=O)c2c(nc3n2CCN3Cc2ccccc2)n(C)c1=O	100.0	99.0	99.0	100.0	102.0	96.0
COc1cccc(NC(=O)CN2CCN(c3ccc(F)cc3)CC2)c1	98.0	96.0	97.0	97.0	95.0	95.0
COc1cc(NC(=O)c2cccs2)c(OC)cc1NC(=O)CCC(=O)Nc1cccc2ncccc12	81.0	74.0*	71.0*	73.0*	67.0*	81.0
CC(=O)NNC(=O)CCn1nnc(-c2ccc(Cl)cc2)n1	104.0	98.0	101.0	99.0	99.0	96.0
Cc1ccc(OCCCCNC2CCCCC2)c(C)c1	106.0	100.0	107.0	102.0	102.0	98.0
